{"source": "PubChem BioAssay (EPA / NIEHS)", "note": "Records with an inconclusive call do not appear. Active and inactive are the calls of the source. Rule for the calls: active = hit-call score of the fitted dose curve at least 0.9, where 1 is the maximum; inconclusive = response in the unintended direction; inactive = score below 0.9.", "data": [{"target": "Peroxisome proliferator-activated receptor gamma (Homo sapiens) (UniProt P37231)", "sequence (P37231 whole entry, looked up)": "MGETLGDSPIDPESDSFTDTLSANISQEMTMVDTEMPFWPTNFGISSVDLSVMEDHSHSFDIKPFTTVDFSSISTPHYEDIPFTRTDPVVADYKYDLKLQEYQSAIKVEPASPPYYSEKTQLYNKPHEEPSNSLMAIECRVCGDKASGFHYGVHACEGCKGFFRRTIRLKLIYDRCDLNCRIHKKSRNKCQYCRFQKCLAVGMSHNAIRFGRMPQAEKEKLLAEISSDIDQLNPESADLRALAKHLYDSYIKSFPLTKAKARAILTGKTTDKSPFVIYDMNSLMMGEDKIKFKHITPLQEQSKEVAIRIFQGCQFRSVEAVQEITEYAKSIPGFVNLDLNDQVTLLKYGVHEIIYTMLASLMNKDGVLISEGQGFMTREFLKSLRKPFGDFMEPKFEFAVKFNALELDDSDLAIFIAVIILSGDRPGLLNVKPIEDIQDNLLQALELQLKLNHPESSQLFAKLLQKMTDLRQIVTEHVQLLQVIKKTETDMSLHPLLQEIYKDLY", "assay": "NVS_NR_hPPARg: NovaScreen (NVS) Nuclear Receptor Binding Assay for human Peroxisome Proliferator-activated Receptor gamma (PPARg) (AID 2283370)", "protocol": "NVS_NR_hPPARg is a biochemical, single-readout assay that uses extracted gene-proteins in a cell-free assay. Measurements were taken 2 hours after chemical dosing in a 384-well plate.NVS_NR_hPPARg is one of one assay component(s) measured or calculated from the NVS_NR_hPPARg assay. It is designed to make measurements of fluorescent polarization, a form of binding reporter, as detected with fluorescence polarization signals by Fluorescence Polarization technology.Data from the assay component NVS_NR_hPPARg was analyzed into 1 assay endpoint. This assay endpoint, NVS_NR_hPPARg, was analyzed in the positive analysis fitting direction relative to DMSO as the negative control and baseline of activity. Using a type of binding reporter, loss-of-signal activity can be used to understand changes in the binding as they relate to the gene PPARG. Furthermore, this assay endpoint can be referred to as a primary readout, because the performed assay has only produced 1 assay endpoint. To generalize the intended target to other relatable targets, this assay endpoint is annotated to the nuclear receptor intended target family, where the subfamily is non-steroidal.\nBinding assays used specific radioligands (tritiated, iodinated) with non-radioactive competitive displacement ligands in agonist or antagonist protocols (as indicated) and various reference compounds and inhibitors to titrate specific binding to receptors and transporters. Most enzyme assays (CYPs, kinases, phosphatases, proteases, HDACs) used recombinant protein and specific substrates (fluorescence mostly, some colorimetric and radioactive) and inhibitors, followed by a biochemical separation of substrate and product. All assays for the biochemical HTS were initially run in duplicate at a single concentration (10 uM for CYP450 assays and 25 uM for all others). […] Each assay was run with positive and negative controls, and concurrent controls on every plate. The follow-up (secondary) screen tested active chemical-pairs in concentration series, as well as a few additional assays not tested in the primary screen, some selected negative inactives, and several cases re-run in the concentration series for confirmatory purposes.", "values": [{"smiles": "CC(C)=CC1C(C(=O)OCc2coc(Cc3ccccc3)c2)C1(C)C", "note": "(centres undefined)", "AC50": "2.9 µM (active)"}, {"smiles": "COCC(C)N(C(=O)CCl)c1c(C)csc1C", "note": "(centres undefined)", "outcome": "inactive"}, {"smiles": "CCCCC(C#N)(Cn1cncn1)c1ccc(Cl)cc1", "note": "(centres undefined)", "outcome": "inactive"}, {"smiles": "O=C1C2CC=CCC2C(=O)N1SC(Cl)(Cl)Cl", "note": "(centres undefined)", "outcome": "inactive"}, {"smiles": "Nc1c(Cl)c(F)nc(OCC(=O)O)c1Cl", "outcome": "inactive"}, {"smiles": "CCSC(=O)N1CCCCCC1", "outcome": "inactive"}, {"smiles": "Cc1c(COC(=O)[C@@H]2[C@H](/C=C(\\Cl)C(F)(F)F)C2(C)C)cccc1-c1ccccc1", "outcome": "inactive"}, {"smiles": "CCCC(=NOCC)C1=C(O)CC(CC(C)SCC)CC1=O", "note": "(centres undefined)", "outcome": "inactive"}, {"smiles": "N#Cc1c(Cl)cccc1Cl", "outcome": "inactive"}, {"smiles": "Cc1cc(C)nc(Nc2ccccc2)n1", "outcome": "inactive"}, {"smiles": "CC(C)NC(=O)N1CC(=O)N(c2cc(Cl)cc(Cl)c2)C1=O", "outcome": "inactive"}, {"smiles": "CC(C)(C)C(=O)C(Oc1ccc(Cl)cc1)n1cncn1", "note": "(centres undefined)", "outcome": "inactive"}, {"smiles": "CCCCC(O)(Cn1cncn1)c1ccc(Cl)cc1Cl", "note": "(centres undefined)", "outcome": "inactive"}, {"smiles": "N#Cc1c[nH]cc1-c1cccc2c1OC(F)(F)O2", "outcome": "inactive"}, {"smiles": "CCNP(=S)(OC)O/C(C)=C/C(=O)OC(C)C", "note": "(centres undefined)", "outcome": "inactive"}, {"smiles": "COP(=S)(OC)Oc1ccc([N+](=O)[O-])c(C)c1", "AC50": "3.38 µM (active)"}, {"smiles": "CCN(CC)c1nc(C)cc(OP(=S)(OC)OC)n1", "outcome": "inactive"}, {"smiles": "CCOC(=O)C(C)OC(=O)c1cc(Oc2ccc(C(F)(F)F)cc2Cl)ccc1[N+](=O)[O-]", "note": "(centres undefined)", "outcome": "inactive"}, {"smiles": "COCC(=O)N(c1c(C)cccc1C)C(C)C(=O)OC", "note": "(centres undefined)", "outcome": "inactive"}]}]}
